Shown is part of a subset that was picked to be rich in the strongest signals.
How the values were obtained:
Assay in all cases: glycan array binding signal (z-score within array); higher = stronger binding
Conditions in all cases: glycan notation: IUPAC condensed, linker removed
[1] = molecular target: Fuc(a1-2)Gal(b1-3)GalNAc(b1-3)Gal
In short: (§1)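 From the Consortium for Functional Glycomics database, 3228 arrays were curated, keeping only those whose protein sequence was available. Binding is given as a within-array Z-score averaged across arrays sharing a protein sequence and across linkers. Negative Z-scores can be read as non-binding.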

[2] = molecular target: Fuc(a1-2)Gal(b1-3)GalNAc(b1-3)Gal(a1-4)Gal(b1-4)Glc
In short: as §1

[3] = molecular target: Fuc(a1-2)Gal(b1-3)GlcNAc6S
In short: as §1

[4] = molecular target: Fuc(a1-2)Gal(b1-4)GlcNAc(b1-3)Gal(b1-4)GlcNAc
In short: as §1

[5] = molecular target: Fuc(a1-2)Gal(b1-4)GlcNAc(b1-3)GalNAc
In short: as §1

[6] = molecular target: Fuc(a1-2)Gal(b1-4)[Fuc(a1-3)]GlcNAc(b1-3)Gal(b1-4)[Fuc(a1-3)]GlcNAc(b1-3)Gal(b1-4)[Fuc(a1-3)]GlcNAc
In short: as §1

[7] = molecular target: Fuc(a1-2)Gal6S(b1-4)Glc6S
In short: as §1

[8] = molecular target: Fuc(a1-2)[Gal(a1-3)]Gal(b1-3)GlcNAc
In short: as §1

[9] = molecular target: Fuc(a1-2)[Gal(a1-4)]Gal(b1-4)GlcNAc
In short: as §1

[10] = molecular target: Fuc(a1-2)[GalNAc(a1-3)]Gal(b1-4)GlcNAc(b1-3)Gal(b1-4)GlcNAc(b1-3)Gal(b1-4)GlcNAc
In short: as §1

[11] = molecular target: Fuc(a1-2)[GalNAc(a1-3)]Gal(b1-4)GlcNAc(b1-3)[Fuc(a1-2)[GalNAc(a1-3)]Gal(b1-4)GlcNAc(b1-6)]GalNAc
In short: as §1

[12] = molecular target: Fuc(a1-3)[Gal(b1-4)]Glc6S
In short: as §1

[13] = molecular target: Fuc(a1-3)[Gal(b1-4)]GlcNAc(b1-3)GalNAc
In short: as §1

[14] = molecular target: Fuc(a1-3)[Gal(b1-4)]GlcNAc(b1-6)GalNAc
In short: as §1

[15] = molecular target: Fuc(a1-3)[GalNAc(b1-4)]GlcNAc
In short: as §1

Gal(a1-4)GlcNAc = molecular target: Gal(a1-4)GlcNAc
In short: as §1

Gal(b1-2)Gal = molecular target: Gal(b1-2)Gal
In short: as §1

Gal(b1-3)Gal(b1-4)GlcNAc = molecular target: Gal(b1-3)Gal(b1-4)GlcNAc
In short: as §1

[16] = molecular target: Gal(b1-3)GalNAc(a1-3)[Fuc(a1-2)]Gal(b1-4)Glc
In short: as §1

[17] = molecular target: Gal(b1-3)GlcNAc(b1-3)GalNAc
In short: as §1

Gal(b1-3)GlcNAc6S = molecular target: Gal(b1-3)GlcNAc6S
In short: as §1

[18] = molecular target: Gal(b1-3)[GlcNAc(b1-6)]GalNAc
In short: as §1

Gal(b1-4)Glc6S = molecular target: Gal(b1-4)Glc6S
In short: as §1

[19] = molecular target: Gal(b1-4)GlcNAc(b1-2)Man(a1-3)[GlcNAc(b1-4)][Gal(b1-4)GlcNAc(b1-2)Man(a1-6)]Man(b1-4)GlcNAc(b1-4)GlcNAc
In short: as §1

[20] = molecular target: Gal(b1-4)GlcNAc(b1-2)[Gal(b1-4)GlcNAc(b1-4)]Man(a1-3)[Gal(b1-4)GlcNAc(b1-2)Man(a1-6)]Man(b1-4)GlcNAc(b1-4)GlcNAc
In short: as §1

[21] = molecular target: Gal(b1-4)GlcNAc(b1-3)Gal(b1-3)GlcNAc
In short: as §1

[22] = molecular target: Gal(b1-4)GlcNAc(b1-3)Gal(b1-4)GlcNAc(b1-2)Man(a1-3)[Gal(b1-4)GlcNAc(b1-3)Gal(b1-4)GlcNAc(b1-2)Man(a1-6)]Man(b1-4)GlcNAc(b1-4)[Fuc(a1-6)]GlcNAc
In short: as §1

[23] = molecular target: Gal(b1-4)GlcNAc(b1-3)Gal(b1-4)GlcNAc(b1-3)Gal(b1-4)GlcNAc(b1-3)Gal(b1-4)GlcNAc(b1-3)Gal(b1-4)GlcNAc(b1-2)Man(a1-3)[Gal(b1-4)GlcNAc(b1-3)Gal(b1-4)GlcNAc(b1-3)Gal(b1-4)GlcNAc(b1-3)Gal(b1-4)GlcNAc(b1-3)Gal(b1-4)GlcNAc(b1-2)Man(a1-6)]Man(b1-4)GlcNAc(b1-4)GlcNAc
In short: as §1

[24] = molecular target: Gal(b1-4)GlcNAc(b1-3)Gal(b1-4)GlcNAc(b1-6)[Gal(b1-3)]GalNAc
In short: as §1

[25] = molecular target: Gal(b1-4)GlcNAc(b1-3)[Gal(b1-4)GlcNAc(b1-6)]Gal(b1-4)GlcNAc
In short: as §1

Gal6S(b1-3)GlcNAc6S = molecular target: Gal6S(b1-3)GlcNAc6S
In short: as §1

GalNAc4S6S(b1-4)GlcNAc = molecular target: GalNAc4S6S(b1-4)GlcNAc
In short: as §1

Glc(a1-4)Glc = molecular target: Glc(a1-4)Glc
In short: as §1

[26] = molecular target: GlcA3S(b1-3)Gal(b1-4)GlcNAc(b1-3)Gal(b1-4)Glc
In short: as §1

[27] = molecular target: GlcNAc(a1-4)Gal(b1-3)GlcNAc
In short: as §1

[28] = molecular target: GlcNAc(b1-2)Man(a1-3)[GlcNAc(b1-2)Man(a1-6)]Man(b1-4)GlcNAc(b1-4)GlcNAc
In short: as §1

Man(a1-3)[Man(a1-6)]Man = molecular target: Man(a1-3)[Man(a1-6)]Man
In short: as §1

Man(a1-6)Man = molecular target: Man(a1-6)Man
In short: as §1

[29] = molecular target: Neu5Ac(a2-3)Gal(b1-3)GalNAc6S
In short: as §1

[30] = molecular target: Neu5Ac(a2-3)Gal(b1-4)GlcNAc(b1-2)[Neu5Ac(a2-3)Gal(b1-4)GlcNAc(b1-4)]Man(a1-3)[GlcNAc(b1-4)][Neu5Ac(a2-3)Gal(b1-4)GlcNAc(b1-2)[Neu5Ac(a2-3)Gal(b1-4)GlcNAc(b1-6)]Man(a1-6)]Man(b1-4)GlcNAc(b1-4)GlcNAc
In short: as §1

[31] = molecular target: Neu5Ac(a2-3)Gal(b1-4)GlcNAc(b1-3)Gal(b1-4)GlcNAc(b1-2)Man(a1-3)[Neu5Ac(a2-3)Gal(b1-4)GlcNAc(b1-3)Gal(b1-4)GlcNAc(b1-2)Man(a1-6)]Man(b1-4)GlcNAc(b1-4)GlcNAc
In short: as §1

[32] = molecular target: Neu5Ac(a2-3)Gal(b1-4)GlcNAc(b1-3)Gal(b1-4)GlcNAc(b1-3)GalNAc
In short: as §1

[33] = molecular target: Neu5Ac(a2-3)Gal(b1-4)[Fuc(a1-3)]GlcNAc(b1-3)GalNAc
In short: as §1

[34] = molecular target: Neu5Ac(a2-3)Gal6S(b1-4)[Fuc(a1-3)]GlcNAc
In short: as §1

[35] = molecular target: Neu5Ac(a2-3)[GalNAc(b1-4)]Gal(b1-4)Glc
In short: as §1

[36] = molecular target: Neu5Ac(a2-6)Gal(b1-3)GlcNAc(b1-3)[Gal(b1-4)GlcNAc(b1-6)]Gal(b1-4)Glc
In short: as §1

[37] = molecular target: Neu5Ac(a2-6)Gal(b1-4)GlcNAc(b1-3)Gal(b1-4)GlcNAc(b1-3)GalNAc
In short: as §1

[38] = molecular target: Neu5Ac(a2-6)Gal(b1-4)GlcNAc6S
In short: as §1

[39] = molecular target: Neu5Ac(a2-8)Neu5Ac(a2-3)[Gal(b1-3)GalNAc(b1-4)]Gal(b1-4)Glc
In short: as §1

[40] = molecular target: Neu5Gc(b2-6)Gal(b1-4)GlcNAc
In short: as §1

B1: TAL6-4LysM (Trichoderma atroviride) (protein)
chain: AADSIPSISPTGIITPTPTQSGMVSNCNKFYDVHSNDGCSAIASSQHVDLSSLYKWNPAIKTDCSGLQASVYVCIGILTTSMSTTSKLPTTTSKPSTTSKPPTGITTPTPTQSGMVKNCNKFYDVHSGDGCSAIASSQKVNLSSFYLWNPAVKTDCSGLQASVFVCIGTLTTSMSTTTSKLPTTTSKPSTTSKPPTGIITPTPTQNGMVKNCNKFYDVHSGDGCSAIASSQKVNLSSFYLWNPAVKTDCSGLQASVFVCVGTATTTTAAGITTPTPTQSGMVSGCNKFYDVHAGDGCSAIASSQKIALSSLYKWNPAVKTDCSGLQASVYICIGVGNAAAARVTGALEQKLISEEDLNSAVDHHHHHH
glycan array binding signal (z-score) [1]: -0.335
glycan array binding signal (z-score) [2]: -1.13
glycan array binding signal (z-score) [3]: 1.83
glycan array binding signal (z-score) [4]: 0.858
glycan array binding signal (z-score) [5]: -0.49
glycan array binding signal (z-score) [6]: 0.899
glycan array binding signal (z-score) [7]: -0.234
glycan array binding signal (z-score) [8]: -0.6
glycan array binding signal (z-score) [9]: 2.32
glycan array binding signal (z-score) [10]: -0.51
glycan array binding signal (z-score) [11]: -0.157
glycan array binding signal (z-score) [12]: 0.195
glycan array binding signal (z-score) [13]: -0.606
glycan array binding signal (z-score) [14]: -0.062
glycan array binding signal (z-score) [15]: 3.19
glycan array binding signal (z-score) (Gal(a1-4)GlcNAc): 2.59
glycan array binding signal (z-score) (Gal(b1-2)Gal): 0.734
glycan array binding signal (z-score) (Gal(b1-3)Gal(b1-4)GlcNAc): 2.92
glycan array binding signal (z-score) [16]: -0.473
glycan array binding signal (z-score) [17]: 0.663
glycan array binding signal (z-score) (Gal(b1-3)GlcNAc6S): 3.15
glycan array binding signal (z-score) [18]: 2.39
glycan array binding signal (z-score) (Gal(b1-4)Glc6S): -0.334
glycan array binding signal (z-score) [19]: -0.532
glycan array binding signal (z-score) [20]: 3.53
glycan array binding signal (z-score) [21]: -0.823
glycan array binding signal (z-score) [22]: -0.014
glycan array binding signal (z-score) [23]: -0.74
glycan array binding signal (z-score) [24]: 1.17
glycan array binding signal (z-score) [25]: 0.074
glycan array binding signal (z-score) (Gal6S(b1-3)GlcNAc6S): 0.018
glycan array binding signal (z-score) (GalNAc4S6S(b1-4)GlcNAc): 1.16
glycan array binding signal (z-score) (Glc(a1-4)Glc): -0.584
glycan array binding signal (z-score) [26]: 1.02
glycan array binding signal (z-score) [27]: -0.119
glycan array binding signal (z-score) [28]: 2.79
glycan array binding signal (z-score) (Man(a1-3)[Man(a1-6)]Man): 3.24
glycan array binding signal (z-score) (Man(a1-6)Man): -1.37
glycan array binding signal (z-score) [29]: 0.743
glycan array binding signal (z-score) [30]: -1.17
glycan array binding signal (z-score) [31]: 2.52
glycan array binding signal (z-score) [32]: -0.304
glycan array binding signal (z-score) [33]: -0.18
glycan array binding signal (z-score) [34]: -1.06
glycan array binding signal (z-score) [35]: -1.03
glycan array binding signal (z-score) [36]: 0.176
glycan array binding signal (z-score) [37]: 3.9
glycan array binding signal (z-score) [38]: 1.36
glycan array binding signal (z-score) [39]: -0.586
glycan array binding signal (z-score) [40]: -0.286

— the supplement of paper PMC8728848
